Inconclusive results are not listed. Active and inactive are the calls of the source. Unless noted, the call rests on the fitted dose curve; in most records, active means well fitted curve in the direction sought with a large enough effect in the repeat runs; inconclusive means weak or mixed curves; inactive means no such curve, though single readings can be large; an effect the other way counts as inactive or inconclusive.
Columns and labels:
[1] = qHTS assay to identify small molecule agonists of the peroxisome proliferator-activated receptor delta (PPARd) signaling pathway - cell viability counter screen (AID 743211); further: nearly all actives have a fitted effect of over 55% in size; further: potency means the concentration at half of the fitted maximal effect
How it was run: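 HEK293H PPARd-bla, 3000 cells/well; 5 h preincubation 37C/5% CO2; cpd in DMSO, 17 h 37C; B/G FRET substrate 2 h RT; CellTiter-Glo 30 min RT, luminescence.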

[2] = molecular target: Peroxisome proliferator-activated receptor delta (Homo sapiens) (UniProt Q03181); assay: qHTS assay to identify small molecule agonists of the peroxisome proliferator-activated receptor delta (PPARd) signaling pathway (AID 743212; calls by dose curve)
How it was run: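 Tox21 library screened in GeneBLAzer PPARd UAS-bla HEK293H cells. After compound treatment at 37 C, a FRET-based beta-lactamase substrate was applied for 2 h and fluorescence recorded.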

[3] = qHTS assay to identify small molecule antagonists of the peroxisome proliferator-activated receptor delta (PPARd) signaling pathway - cell viability counter screen (AID 743213); further: nearly all actives have a fitted effect of over 50% in size; further: potency means the concentration at half of the fitted maximal effect
How it was run: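 Viability counter-screen, qHTS format: PPARd-bla HEK293H, L165041 300 nM final, 17 h compound exposure at 37 C, CellTiter-Glo luminescence after 30 min RT.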

[4] = molecular target: Peroxisome proliferator-activated receptor delta (Homo sapiens) (UniProt Q03181); assay: qHTS assay to identify small molecule antagonists of the peroxisome proliferator-activated receptor delta (PPARd) signaling pathway (AID 743215; active means well fitted inhibition curve with a large enough effect in the signal ratio in the repeat runs, not every such curve was filed as active; the % refers to the signal ratio;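 further: cells stimulated with agonist L165041 at 300 nM final during compound exposure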; further: potency means the concentration at half of the fitted maximal effect)
How it was run: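 Plated HEK293H PPARd-bla cells rested 5 h at 37 C and 5% CO2. Compound, then agonist L165041 at 300 nM final, was added; 17 h at 37 C followed. Substrate loading, 2 h room temperature, fluorescence measured.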

[5] = qHTS assay to identify small molecule agonists of the farnesoid-X-receptor (FXR) signaling pathway - cell viability counter screen (AID 743218); further: nearly all actives have a fitted effect of over 45% in size; further: potency means the concentration at half of the fitted maximal effect
How it was run: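 Viability of FXR-bla HEK 293T cells is measured by ATP-based CellTiter-Glo luminescence following 16 h compound treatment at 37 C and a prior 2 h room-temperature beta-lactamase substrate step.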

[6] = qHTS assay to identify small molecule antagonists of the farnesoid-X-receptor (FXR) signaling pathway - cell viability counter screen (AID 743221; active means well fitted cell-killing curve with a large enough effect in the repeat runs, not every such curve was filed as active; further: nearly all actives have a fitted effect of over 50% in size; further: potency means the concentration at half of the fitted maximal effect)
How it was run: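 Luminescence from CellTiter-Glo measures cytotoxicity in GeneBLAzer FXR-UAS-bla HEK 293T cells. Cells were exposed to compounds with 50 uM chenodeoxycholic acid (final) for 16 h at 37 C, in wells also used for the reporter readout.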

[7] = molecular target: Vitamin D3 receptor (Homo sapiens) (UniProt P11473); assay: qHTS assay to identify small molecule agonists of the vitamin D receptor (VDR) signaling pathway (AID 743222; calls by dose curve)
How it was run: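 Fluorescence from cleaved LiveBLAzer B/G FRET substrate served as readout. VDR-bla cells had been treated 16 h at 37C with test compounds in DMSO, following a 4 h settling period, and substrate was loaded for 2 h at RT.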

[8] = molecular target: Vitamin D3 receptor (Homo sapiens) (UniProt P11473); assay: qHTS assay to identify small molecule antagonists of the vitamin D receptor (VDR) signaling pathway (AID 743223; active means well fitted inhibition curve with a large enough effect in the signal ratio in the repeat runs, not every such curve was filed as active; the % refers to the signal ratio; further: potency means the concentration at half of the fitted maximal effect)
How it was run: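 Antagonist mode uses 1alpha,25-dihydroxyvitamin D3 at 3 nM final as stimulus. VDR-bla cells receive compounds in DMSO, incubate 16 h at 37C, then a beta-lactamase FRET substrate for 2 h at room temperature before fluorescence measurement.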

[9] = molecular target: Bile acid receptor (Homo sapiens) (UniProt Q96RI1); assay: qHTS assay to identify small molecule agonists of the farnesoid-X-receptor (FXR) signaling pathway (AID 743220; active means well fitted activation curve with a large enough effect in the signal ratio in the repeat runs, not every such curve was filed as active; the % refers to the signal ratio)
How it was run: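 FXR-UAS-bla HEK 293T cells carrying a UAS-driven beta-lactamase reporter were plated for 5 h at 37C/5% CO2, then exposed to DMSO-dissolved Tox21 10K compounds for 16 h at 37C. A LiveBLAzer B/G FRET substrate was loaded for 2 h at room temperature before fluorescence reading.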

[10] = molecular target: Bile acid receptor (Homo sapiens) (UniProt Q96RI1); assay: qHTS assay to identify small molecule antagonists of the farnesoid-X-receptor (FXR) signaling pathway (AID 743217; active means well fitted inhibition curve with a large enough effect in the signal ratio in the repeat runs, not every such curve was filed as active; the % refers to the signal ratio; further: potency means the concentration at half of the fitted maximal effect)
How it was run: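 Screen of the Tox21 10K library in quantitative HTS format using FXR-UAS-bla HEK 293T reporter cells. Agonist chenodeoxycholic acid, 50 uM final, added with compounds; 16 h incubation at 37 °C; beta-lactamase FRET fluorescence measured.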

Measured: Potency

Vitamin D3 receptor (Homo sapiens), sequence (P11473 whole entry, looked up): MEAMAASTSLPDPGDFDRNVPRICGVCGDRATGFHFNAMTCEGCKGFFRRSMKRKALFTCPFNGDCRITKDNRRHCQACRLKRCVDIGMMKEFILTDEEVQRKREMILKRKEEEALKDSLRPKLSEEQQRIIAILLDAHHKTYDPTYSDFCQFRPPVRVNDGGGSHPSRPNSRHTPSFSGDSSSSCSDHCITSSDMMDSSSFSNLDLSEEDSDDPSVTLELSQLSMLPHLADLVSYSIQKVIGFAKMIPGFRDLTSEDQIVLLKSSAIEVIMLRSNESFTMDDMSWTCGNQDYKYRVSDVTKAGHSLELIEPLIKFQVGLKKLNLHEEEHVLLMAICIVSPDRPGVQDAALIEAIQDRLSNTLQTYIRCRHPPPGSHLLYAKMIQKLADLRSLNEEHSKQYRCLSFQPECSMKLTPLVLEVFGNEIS
Peroxisome proliferator-activated receptor delta (Homo sapiens), sequence (Q03181 whole entry, looked up): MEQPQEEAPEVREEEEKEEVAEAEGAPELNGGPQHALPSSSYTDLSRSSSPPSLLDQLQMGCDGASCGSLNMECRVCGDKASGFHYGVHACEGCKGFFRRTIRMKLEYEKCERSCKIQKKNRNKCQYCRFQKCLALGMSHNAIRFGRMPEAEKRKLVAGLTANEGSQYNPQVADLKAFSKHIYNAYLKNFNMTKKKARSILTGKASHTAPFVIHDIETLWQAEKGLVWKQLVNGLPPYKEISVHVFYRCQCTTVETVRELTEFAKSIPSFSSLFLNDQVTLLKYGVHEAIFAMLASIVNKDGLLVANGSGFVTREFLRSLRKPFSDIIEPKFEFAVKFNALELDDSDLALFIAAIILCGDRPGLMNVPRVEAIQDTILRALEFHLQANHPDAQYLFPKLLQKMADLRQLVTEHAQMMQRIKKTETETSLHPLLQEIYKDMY
Bile acid receptor (Homo sapiens), sequence (Q96RI1 whole entry, looked up): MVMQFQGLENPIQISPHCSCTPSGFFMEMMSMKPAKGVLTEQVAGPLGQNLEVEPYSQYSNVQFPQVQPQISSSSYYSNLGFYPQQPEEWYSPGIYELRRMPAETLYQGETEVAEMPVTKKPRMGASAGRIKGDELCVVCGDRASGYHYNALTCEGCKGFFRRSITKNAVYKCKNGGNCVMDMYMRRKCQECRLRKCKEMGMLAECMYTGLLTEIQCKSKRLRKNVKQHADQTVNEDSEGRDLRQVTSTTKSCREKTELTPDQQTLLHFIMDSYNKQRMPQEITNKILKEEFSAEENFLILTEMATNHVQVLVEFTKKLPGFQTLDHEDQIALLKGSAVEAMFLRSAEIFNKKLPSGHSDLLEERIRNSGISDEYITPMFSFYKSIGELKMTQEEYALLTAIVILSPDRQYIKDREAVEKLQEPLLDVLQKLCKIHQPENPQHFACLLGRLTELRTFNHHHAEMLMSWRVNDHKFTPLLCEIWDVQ

c1ccc2cc3c4ccccc4c4ccccc4c3cc2c1
inactive: [1] | [2] | [3] | [4] | [5] | [6] | [7] | [8]

SC1CCCCC1
inactive: [1] | [2] | [3] | [4] | [5] | [9] | [7] | [8]

CC(Cc1ccc(O)c(O)c1)C(C)Cc1ccc(O)c(O)c1 (stereo not given)
inactive: [1] | [3] | [5] | [9] | [6] | [7]

CCC(C)(C)c1ccc(CC(C)CN2C[C@@H](C)O[C@@H](C)C2)cc1 (stereo not given in full)
inactive: [2] | [3] | [4] | [5] | [6] | [7] | [8]
active: [1] 26.6 µM

CN1CCN(c2ccccc2/C=C2\SCCN(c3ccc(Cl)c(Cl)c3)C2=O)CC1
active: [1] 24.5 µM | [3] 24.5 µM | [4] 21.9 µM | [5] 43.6 µM | [6] 54.9 µM
inactive: [7]

CC(=O)[C@]1(O)Cc2c(O)c3c(c(O)c2[C@@H](O[C@H]2C[C@H](N)[C@H](O)[C@H](C)O2)C1)C(=O)c1ccccc1C3=O
inactive: [1] | [3] | [6] | [7]
active: [4] 3.76 µM | [8] 1.9 µM

COc1c(Br)cc(Br)c(C)c1Br
inactive: [1] | [3] | [10] | [5] | [9] | [6] | [7]

CCCCCCCCOC(=O)c1cc(O)c(O)c(O)c1
inactive: [2] | [7]
active: [1] 43.6 µM | [3] 43.6 µM | [4] 49 µM | [8] 54.9 µM

CN1CCN(CCCN2c3ccccc3Sc3ccc(C(F)(F)F)cc32)CC1
inactive: [9]
active: [1] 18.8 µM | [3] 26.6 µM | [5] 26.6 µM | [6] 26.6 µM

CN(C)CCOc1ccc(/C(=C(/CCCl)c2ccccc2)c2ccccc2)cc1
active: [1] 14.5 µM | [3] 10.3 µM | [5] 20.5 µM | [6] 40.9 µM

O=C1CCC/C=C\CCCCCCCCCC1
inactive: [1] | [2] | [10] | [5] | [9] | [6] | [7] | [8]

CCCCCCCCCCCCCCCCC(C(=O)O)C(O)(CC(=O)O)C(=O)O (stereo not given)
inactive: [2] | [7] | [8]
active: [1] 13.3 µM | [3] 18.8 µM | [5] 18.8 µM | [6] 23.7 µM

O=C(N[C@H](CO)[C@H](O)c1ccc([N+](=O)[O-])cc1)C(Cl)Cl
inactive: [1] | [2] | [3] | [5]

CN1CCN(CCCN2c3ccccc3Sc3ccc(Cl)cc32)CC1
inactive: [2] | [7]
active: [1] 26.6 µM | [3] 26.6 µM | [5] 26.6 µM | [6] 23.7 µM

CCCCCCCCCCCCCCCCCCNC(=O)OC1CCN(C(=O)OC[C@H](COC(=O)N(Cc2cccc[n+]2CC)C(=O)c2ccccc2OC)OC)CC1
active: [1] 10.6 µM | [3] 33.5 µM | [5] 26.6 µM
inactive: [2] | [8]

N#Cc1nc(Cl)c(Cl)c(Cl)c1Cl
inactive: [7]
active: [1] 7.76 µM | [3] 15.5 µM | [4] 7.76 µM | [5] 13.8 µM | [8] 6.92 µM

Oc1ccc(Cl)cc1C1CCCC1
inactive: [1] | [2] | [3] | [10] | [5] | [9] | [6]

CN[C@H]1CC[C@@H](c2ccc(Cl)c(Cl)c2)c2ccc(S(N)(=O)=O)cc21
active: [1] 6.92 µM | [3] 12.3 µM | [4] 34.7 µM | [10] 49 µM | [5] 13.8 µM | [6] 24.5 µM
inactive: [7]

CCCCCCCC/C=C\CCCCCCCC(=O)N(CCO)CCO
inactive: [3] | [4] | [10] | [7] | [8]
active: [1] 43.5 µM | [5] 54.7 µM

NCc1cccc(C2CCN(C(=O)c3ccc(C#Cc4ccccc4F)o3)CC2)c1
inactive: [9]
active: [1] 21.9 µM | [3] 49 µM | [5] 34.7 µM

From PubChem BioAssay (Tox21)
